Test results as given in the supplement of paper PMC6555819.

Legend:
Assay in all cases: PBM binding z-score (relative to random genomic background probes); higher = stronger binding; sequences stand for … in GC…GCGATTGACAGCGTAGAATGAAGG
[1] = system: FXR:RXRa (NR concentration 270 nM, RXRa partner concentration 90 nM)
In short: (§1)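 For binding z-scores, the reference was random background probes on custom Agilent 4×180K protein-binding microarrays. These arrays were incubated 1 h with ligand-free nuclear receptor dimers in PBS pH 7.4, 2% milk, 0.02% Triton X-100, 1 mM DTT, 0.2 mg/mL BSA and 0.4 mg/ml salmon testes DNA. Fluorescence was scanned after antibody detection of each partner (one per run) and regression-normalized.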

[2] = system: LXRa:RXRa (NR concentration 270 nM, RXRa partner concentration 90 nM)
In short: as §1

[3] = system: LXRa homodimer (NR concentration 270 nM)
In short: as §1

[4] = system: LXRb:RXRa (NR concentration 270 nM, RXRa partner concentration 90 nM)
In short: as §1

[5] = system: LXRb homodimer (NR concentration 270 nM)
In short: as §1

[6] = system: PPARa:RXRa (NR concentration 270 nM, RXRa partner concentration 90 nM)
In short: as §1

[7] = system: PPARg:RXRa (NR concentration 180 nM, RXRa partner concentration 90 nM)
In short: as §1

[8] = system: PPARg:RXRa 270nM:90nM, anti-RXR (NR concentration 270 nM, RXRa partner concentration 90 nM)
In short: as §1

[9] = system: PPARg:RXRa 30nM:10nM, anti-RXR (NR concentration 30 nM, RXRa partner concentration 10 nM)
In short: as §1

[10] = system: PPARg:RXRa 90nM:30nM, anti-RXR (NR concentration 90 nM, RXRa partner concentration 30 nM)
In short: as §1

| Sequence | PBM binding z-score [1] | PBM binding z-score [2] | PBM binding z-score [3] | PBM binding z-score [4] | PBM binding z-score [5] | PBM binding z-score [6] | PBM binding z-score [7] | PBM binding z-score [8] | PBM binding z-score [9] | PBM binding z-score [10] |
| --- | --- | --- | --- | --- | --- | --- | --- | --- | --- | --- |
| AGAACGAGGTTAAGATCAGGGAAACAGAATACAT | 2.1 | 2.05 | 0.0843 | 2.09 | 0.134 | 3.4 | 1.98 | 1.92 | 0.64 | 1.61 |
| TCGAGAAGGTTACCAATGGGGCATTCAGCTTTCT | 0.688 | 2.9 | -0.534 | 1.76 | -0.525 | 2.11 | 0.146 | 1.49 | 2 | 1.69 |
| CCTAGTTGGTCAAGGGCACACACGCTATAGGTAC | 0.355 | 0.541 | 0.134 | 0.385 | -0.148 | 0.682 | 1.51 | 1.57 | 0.541 | 1.26 |
| CCTCGGAGAACAACAGGAGGTCAGAGCTGCCAGA | 0.847 | 1.87 | 1.86 | 1.46 | -0.303 | 1.82 | 0.213 | -0.135 | -1.02 | -0.29 |
| ACTATTAGTTGAGACGAGGGAAACCGATAGGTTG | 0.194 | 0.0182 | -0.36 | -0.399 | -0.0748 | -0.349 | 0.531 | -0.165 | 0.215 | 0.291 |
| CGTCAAAGTTCAAGGTAACCTAACAGAAAGCAGC | 6.46 | 5.68 | 2.88 | 3.53 | 0.767 | 5.05 | 4.79 | 5.23 | 1.93 | 3.95 |
| AGTCAAAGTACATCTAGGTAACGTAAGATATGCT | -0.254 | -0.258 | -0.145 | -0.0982 | -0.223 | 0.359 | 1.35 | 0.631 | 0.46 | 0.326 |
| TCTGCTAGGTCAGTGGGTCAGCTAACGAGCTGCC | 1.49 | 1.09 | -0.548 | 0.738 | 0.0153 | 3.41 | 5.03 | 4.53 | 2.11 | 3.51 |
| TGAATGAGGTTAAAGATCAGAGAACGTGGCGTCG | 3.2 | 2.25 | -0.274 | 1.7 | 0.104 | 4.43 | 6.08 | 6.65 | 5.22 | 6.58 |
| TCTTGTAGATCAGCAAGTTAAGAAAGCTGGCCAA | -0.13 | -0.113 | -0.739 | -0.0484 | -0.743 | 0.316 | -0.599 | 1.24 | 2.5 | 1.78 |
| ATGTGTAGGTTATCGGGTCATTCAGTTTGCGCAT | 3.54 | 3.13 | 1.9 | 3.3 | 1.26 | 4.08 | 4.09 | 4.29 | 1.54 | 3.43 |
| AGAATGAGGATATTAAGATCAGGGAATTGCGGTC | -0.251 | -0.424 | 0.0165 | -0.53 | -0.355 | -0.323 | 0.311 | -0.0295 | -0.0325 | -0.182 |
| CGTCCTAGGTCAGCAGGTCAGTGAAAGCGACGTG | 2.92 | 2.04 | 0.0283 | 1.6 | -0.603 | 3.23 | 2.32 | 3.21 | 0.151 | 1.87 |
| CCTTACGGGTCACGAGGTTAAAGCACGACGAGCG | 7.54 | 4.81 | 0.696 | 4.3 | 0.192 | 6.28 | 7.86 | 7.25 | 3.78 | 6.28 |
| TGAATTAGGTTATAAGATCAGGGAACGTTGCAAA | 0.295 | 0.216 | -0.00025 | 0.474 | 0.221 | 1.97 | 2.18 | 3.06 | 1.96 | 2.45 |
| AGAACGAGGGCACGTTGAGTTGATAGCAGAGTAG | 0.758 | 0.705 | -0.372 | 0.249 | -0.789 | 2.23 | 2.19 | 1.42 | 0.235 | 0.958 |
| TCTAGTTGGTCACGGAGATCACACACGACGGGTA | 0.323 | 0.174 | 0.394 | 0.575 | 0.153 | 0.929 | 1.16 | 2.06 | 2.93 | 2.31 |
| CCTTATGGGTCACTGACAGGTTATAGCATTTGGA | 3.95 | 3.45 | 0.192 | 2.96 | -0.062 | 4.93 | 5.81 | 5.11 | 2.32 | 4.08 |
| CAAACTAGGTCAACAGGTCAAAGTCCGCTTCCCG | 6.05 | 5.38 | 3.92 | 4.38 | 1.14 | 6.02 | 9.26 | 7.93 | 6.55 | 8.02 |
| ATACCAAGGTGATCGCGAGGTCGTTGATACTAAC | 1.6 | 0.914 | 0.243 | 1.06 | -0.19 | 1.62 | 0.486 | 0.381 | -0.106 | 0.108 |
| GGAACGAGGGCAAGTTGATACCAGAGTTTGATGG | 1.04 | 0.448 | -0.0805 | 0.373 | 0.0862 | 1.58 | 1.31 | 1.19 | 0.0746 | 0.594 |
| GGAACAAGGGCATTCGAGTTGATAGCATGGCGAT | 1.63 | 1.37 | 0.0326 | 0.349 | -0.333 | 1.16 | 0.807 | 0.531 | -0.0599 | 0.199 |
| CCTTACGGGTCACTCGAGGTTATAGCATCGGAGT | 5.2 | 7.76 | 3.19 | 5.72 | -0.178 | 5.01 | 4.03 | 4.33 | 1.41 | 3.01 |
| ATATGTAGGTTAGCAGGGGTCATTCAGACTAGGC | 5.14 | 5.99 | 4.53 | 5.37 | 1.78 | 5.56 | 6.6 | 5.97 | 3.32 | 5.33 |
| CGAACTAGGTCACGAAAGGTCAAAGTCGAATGAC | 7.73 | 8.18 | 7.39 | 7.24 | 2.38 | 6.49 | 10.5 | 8.46 | 6.75 | 8.51 |
